# Laboratory results taken from PubChem BioAssay (NCI).
# About 79,000 compounds went through this panel and 15% of them were active in at least one assay; those are over-represented in the sample as a whole. Unmarked numbers belong to inactive results. The source made the active and inactive calls. Cut-off read from the data, not from the text of the source: active = growth inhibition above about 70%; inactive = the rest.
# Columns and labels:
# [1] = NCI Yeast Anticancer Drug Screen. Data for the rad52 strain (AID 147);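 note: 0% = growth of vehicle-treated control cultures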; conditions: S. cerevisiae rad52 mutant growth inhibition, hits give high values
# How it was run: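 Genetically altered yeast (DNA damage repair defect) treated with compound; inhibition calculated relative to vehicle.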
# [2] = NCI Yeast Anticancer Drug Screen. Data for the wt1 strain (AID 149);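 note: 0% = growth of vehicle-treated wt1 cultures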; conditions: S. cerevisiae wt1 strain (SPY 50644) growth inhibition, hits give high values
# How it was run: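 Readout: yeast growth inhibition, normalised to vehicle controls, in the wt1 strain exposed to test compounds.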
# [3] = NCI Yeast Anticancer Drug Screen. Data for the rad50EPP+ strain (AID 151);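 note: 0% = growth of vehicle-treated control cultures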; conditions: S. cerevisiae rad50 mutant strain, hits give high values
# How it was run: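 Strain rad50EPP+; compound exposure; % growth inhibition vs vehicle.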
# [4] = NCI Yeast Anticancer Drug Screen. Data for the mgt1 strain (AID 153); conditions: S. cerevisiae mgt1 mutant growth inhibition, hits give high values
# How it was run: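 Read-out: yeast growth inhibition vs vehicle control. Strain mgt1, drawn from a panel altered in DNA damage repair or cell cycle control.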
# [5] = NCI Yeast Anticancer Drug Screen. Data for the rad50 strain (AID 155);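 note: 0% = growth of vehicle-only cultures of the same strain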; conditions: S. cerevisiae rad50 strain growth inhibition, hits give high values
# How it was run: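 Compounds were tested on a yeast strain with an engineered DNA damage repair alteration; the reported value is growth inhibition normalised to vehicle treatment.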
# [6] = NCI Yeast Anticancer Drug Screen. Data for the mec2-1 strain (AID 157); conditions: S. cerevisiae mec2-1 strain, hits give high values
# How it was run: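 Cells of the genetically defined mec2-1 yeast strain are incubated with test compound. Inhibition of growth is calculated against vehicle-treated controls.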
# [7] = NCI Yeast Anticancer Drug Screen. Data for the rad14 strain (AID 159);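 note: 0% = growth of vehicle-treated control cultures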; conditions: S. cerevisiae rad14 strain growth inhibition, hits give high values
# How it was run: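 Compound-treated yeast with a defined DNA-repair lesion; growth inhibition normalised to vehicle-treated cultures.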
# [8] = NCI Yeast Anticancer Drug Screen. Data for the sgs1 mgt1 strain (AID 161);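 note: 0% = growth of cultures given vehicle only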; conditions: S. cerevisiae sgs1 mgt1 strain, hits give high values
# How it was run: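 Inhibition of yeast growth, normalised to vehicle-treated controls, is reported for a strain bearing genetic alterations in DNA damage repair.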
# [9] = NCI Yeast Anticancer Drug Screen. Data for the CLN2oe strain (AID 163);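 note: 0% = growth of vehicle-only control cultures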; conditions: S. cerevisiae CLN2oe strain, hits give high values
# How it was run: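 Strain altered in cell-cycle control, incubated with compound; growth compared to solvent-treated controls.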
# [10] = NCI Yeast Anticancer Drug Screen. Data for the cln2 rad14 strain (AID 165);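 note: 0% = growth equal to vehicle treated cultures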; conditions: S. cerevisiae cln2 rad14 strain, hits give high values
# How it was run: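 The screen exposed genetically defined yeast (cln2 rad14) to test compounds and scored growth inhibition relative to vehicle-treated controls.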
# [11] = NCI Yeast Anticancer Drug Screen. Data for the bub3 strain (AID 167); conditions: S. cerevisiae bub3 mutant strain, hits give high values
# How it was run: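 Growth of a checkpoint-deficient yeast mutant is measured after compound exposure. Values represent inhibition relative to vehicle.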
# [12] = NCI Yeast Anticancer Drug Screen. Data for the wt2 strain (AID 169);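 note: 0% = growth of vehicle-treated yeast cultures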; conditions: S. cerevisiae wt2 strain growth inhibition, hits give high values
# How it was run: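 Steps: yeast strain treated with compound; growth recorded; inhibition calculated relative to cultures given vehicle alone.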
# [13] = NCI Yeast Anticancer Drug Screen. Data for the mlh1 strain (AID 171);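 note: 0% = growth of vehicle-treated control cultures of the same strain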; conditions: S. cerevisiae mlh1 strain growth inhibition, hits give high values
# How it was run: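 Yeast screen: mutant strain plus compound, growth scored against vehicle control wells.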
# [14] = NCI Yeast Anticancer Drug Screen. Data for the sgs1 strain (AID 173);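 note: 0% = growth of vehicle-only control cultures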; conditions: S. cerevisiae sgs1 mutant, hits give high values
# How it was run: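 Inhibition of yeast growth served as the measure. The mutant strain was treated with each compound, and growth was normalised to cultures receiving vehicle alone.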
# [15] = NCI Yeast Anticancer Drug Screen. Data for the mlh1 rad18 strain (AID 175); conditions: S. cerevisiae mlh1 rad18 strain growth inhibition, hits give high values
# How it was run: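 Compound-treated yeast growth, normalised to vehicle controls. Strain bears defined DNA repair mutations.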
# [16] = NCI Yeast Anticancer Drug Screen. Data for the rad18 strain (AID 177); conditions: S. cerevisiae rad18 mutant growth inhibition, hits give high values
# How it was run: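 Inhibition values reflect reduced yeast growth compared with vehicle-treated controls, using a strain engineered with a DNA damage repair defect.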
# [17] = at 5.0 µM (retest, dose inferred, filed as 0.5)
# [18] = at 50.0 µM (retest, dose inferred, filed as 5.0)
smiles,measurement,setting,value
N#CN1C2CCC1CC(=O)C2,growth inhibition,[1]; at 1.2 µM,-12%
same,growth inhibition,[1]; at 3.7 µM,-32%
same,growth inhibition,[1]; at 11.0 µM,-21%
same,growth inhibition,[1]; at 33.0 µM,-18%
same,growth inhibition,[1]; at 100.0 µM,-21%
same,growth inhibition,[2]; at 1.2 µM,-25%
same,growth inhibition,[2]; at 3.7 µM,-37%
same,growth inhibition,[2]; at 11.0 µM,-46%
same,growth inhibition,[2]; at 33.0 µM,-53%
same,growth inhibition,[2]; at 100.0 µM,-35%
same,growth inhibition,[3]; at 1.2 µM,-25%
same,growth inhibition,[3]; at 3.7 µM,-35%
same,growth inhibition,[3]; at 11.0 µM,-27%
same,growth inhibition,[3]; at 33.0 µM,-43%
same,growth inhibition,[3]; at 100.0 µM,-33%
same,growth inhibition,[4]; at 1.2 µM,-8%
same,growth inhibition,[4]; at 3.7 µM,-10%
same,growth inhibition,[4]; at 11.0 µM,-13%
same,growth inhibition,[4]; at 33.0 µM,-11%
same,growth inhibition,[4]; at 100.0 µM,-8%
same,growth inhibition,[5]; at 1.2 µM,3%
same,growth inhibition,[5]; at 3.7 µM,1%
same,growth inhibition,[5]; [17],66%
same,growth inhibition,[5]; at 11.0 µM,-34%
same,growth inhibition,[5]; at 33.0 µM,-40%
same,growth inhibition,[5]; [18],99% (active)
same,growth inhibition,[5]; at 50.0 µM,66%
same,growth inhibition,[5]; at 100.0 µM,-24%
same,growth inhibition,[6]; at 1.2 µM,-27%
same,growth inhibition,[6]; at 3.7 µM,-36%
same,growth inhibition,[6]; [17],63%
same,growth inhibition,[6]; at 11.0 µM,-54%
same,growth inhibition,[6]; at 33.0 µM,-24%
same,growth inhibition,[6]; [18],84% (active)
same,growth inhibition,[6]; at 50.0 µM,43.6%
same,growth inhibition,[6]; at 100.0 µM,-36%
same,growth inhibition,[7]; at 1.2 µM,-26%
same,growth inhibition,[7]; at 3.7 µM,-23%
same,growth inhibition,[7]; at 11.0 µM,-13%
same,growth inhibition,[7]; at 33.0 µM,-2%
same,growth inhibition,[7]; at 100.0 µM,8%
same,growth inhibition,[8]; [17],-5%
same,growth inhibition,[8]; [18],-5%
same,growth inhibition,[8]; at 50.0 µM,77.4% (active)
same,growth inhibition,[9]; at 1.2 µM,12%
same,growth inhibition,[9]; at 3.7 µM,7%
same,growth inhibition,[9]; at 11.0 µM,-28%
same,growth inhibition,[9]; at 33.0 µM,-27%
same,growth inhibition,[9]; at 100.0 µM,-11%
same,growth inhibition,[10]; [17],50%
same,growth inhibition,[10]; [18],34%
same,growth inhibition,[10]; at 50.0 µM,74.8% (active)
same,growth inhibition,[11]; at 1.2 µM,14%
same,growth inhibition,[11]; at 3.7 µM,23%
same,growth inhibition,[11]; [17],39%
same,growth inhibition,[11]; at 11.0 µM,15%
same,growth inhibition,[11]; at 33.0 µM,27%
same,growth inhibition,[11]; [18],12%
same,growth inhibition,[11]; at 50.0 µM,57.3%
same,growth inhibition,[11]; at 100.0 µM,31%
same,growth inhibition,[12]; at 1.2 µM,-18%
same,growth inhibition,[12]; at 3.7 µM,-16%
same,growth inhibition,[12]; at 11.0 µM,-19%
same,growth inhibition,[12]; at 33.0 µM,-22%
same,growth inhibition,[12]; at 100.0 µM,-25%
same,growth inhibition,[13]; at 1.2 µM,-19%
same,growth inhibition,[13]; at 3.7 µM,-11%
same,growth inhibition,[13]; at 11.0 µM,-13%
same,growth inhibition,[13]; at 33.0 µM,-16%
same,growth inhibition,[13]; at 100.0 µM,-21%
same,growth inhibition,[14]; at 1.2 µM,-17%
same,growth inhibition,[14]; at 3.7 µM,-20%
same,growth inhibition,[14]; at 11.0 µM,-12%
same,growth inhibition,[14]; at 33.0 µM,-23%
same,growth inhibition,[14]; at 100.0 µM,-24%
same,growth inhibition,[15]; [17],75% (active)
same,growth inhibition,[15]; [18],100% (active)
same,growth inhibition,[15]; at 50.0 µM,62.1%
same,growth inhibition,[16]; at 1.2 µM,-10%
same,growth inhibition,[16]; at 3.7 µM,-15%
same,growth inhibition,[16]; at 11.0 µM,-22%
same,growth inhibition,[16]; at 33.0 µM,-21%
same,growth inhibition,[16]; at 100.0 µM,-9%
CC(C)(CN1CCCCC1)C(=O)CC(SCCS(=O)(=O)O)c1ccc(Br)cc1 (stereo unspecified),growth inhibition,[1]; at 1.2 µM,1%
same,growth inhibition,[1]; at 3.7 µM,6%
same,growth inhibition,[1]; at 11.0 µM,9%
same,growth inhibition,[1]; at 33.0 µM,22%
same,growth inhibition,[1]; at 100.0 µM,54%
same,growth inhibition,[2]; at 1.2 µM,3%
same,growth inhibition,[2]; at 3.7 µM,6%
same,growth inhibition,[2]; at 11.0 µM,9%
same,growth inhibition,[2]; at 33.0 µM,11%
same,growth inhibition,[2]; at 100.0 µM,24%
same,growth inhibition,[3]; at 1.2 µM,-2%
same,growth inhibition,[3]; at 3.7 µM,-4%
same,growth inhibition,[3]; at 11.0 µM,-4%
same,growth inhibition,[3]; at 33.0 µM,0%
same,growth inhibition,[3]; at 100.0 µM,14%
same,growth inhibition,[4]; at 1.2 µM,-1%
same,growth inhibition,[4]; at 3.7 µM,0%
same,growth inhibition,[4]; at 11.0 µM,8%
same,growth inhibition,[4]; at 33.0 µM,21%
same,growth inhibition,[4]; at 100.0 µM,59%
same,growth inhibition,[5]; at 1.2 µM,-2%
same,growth inhibition,[5]; at 3.7 µM,-5%
same,growth inhibition,[5]; [17],13%
same,growth inhibition,[5]; at 11.0 µM,-1%
same,growth inhibition,[5]; at 33.0 µM,24%
same,growth inhibition,[5]; [18],32%
same,growth inhibition,[5]; at 50.0 µM,73.8% (active)
same,growth inhibition,[5]; at 100.0 µM,50%
same,growth inhibition,[6]; at 1.2 µM,1%
same,growth inhibition,[6]; at 3.7 µM,6%
same,growth inhibition,[6]; [17],-7%
same,growth inhibition,[6]; at 11.0 µM,14%
same,growth inhibition,[6]; at 33.0 µM,18%
same,growth inhibition,[6]; [18],11%
same,growth inhibition,[6]; at 50.0 µM,52.9%
same,growth inhibition,[6]; at 100.0 µM,36%
same,growth inhibition,[7]; at 1.2 µM,6%
same,growth inhibition,[7]; at 3.7 µM,19%
same,growth inhibition,[7]; at 11.0 µM,42%
same,growth inhibition,[7]; at 33.0 µM,39%
same,growth inhibition,[7]; at 100.0 µM,51%
same,growth inhibition,[8]; [17],5%
same,growth inhibition,[8]; [18],4%
same,growth inhibition,[8]; at 50.0 µM,68.5%
same,growth inhibition,[9]; at 1.2 µM,2%
same,growth inhibition,[9]; at 3.7 µM,4%
same,growth inhibition,[9]; at 11.0 µM,13%
same,growth inhibition,[9]; at 33.0 µM,25%
same,growth inhibition,[9]; at 100.0 µM,33%
same,growth inhibition,[10]; [17],13%
same,growth inhibition,[10]; [18],26%
same,growth inhibition,[10]; at 50.0 µM,56.7%
same,growth inhibition,[11]; at 1.2 µM,1%
same,growth inhibition,[11]; at 3.7 µM,6%
same,growth inhibition,[11]; [17],-4%
same,growth inhibition,[11]; at 11.0 µM,17%
same,growth inhibition,[11]; at 33.0 µM,29%
same,growth inhibition,[11]; [18],56%
same,growth inhibition,[11]; at 50.0 µM,74.7% (active)
same,growth inhibition,[11]; at 100.0 µM,61%
same,growth inhibition,[12]; at 1.2 µM,1%
same,growth inhibition,[12]; at 3.7 µM,3%
same,growth inhibition,[12]; at 11.0 µM,11%
same,growth inhibition,[12]; at 33.0 µM,24%
same,growth inhibition,[12]; at 100.0 µM,46%
same,growth inhibition,[13]; at 1.2 µM,3%
same,growth inhibition,[13]; at 3.7 µM,6%
same,growth inhibition,[13]; at 11.0 µM,17%
same,growth inhibition,[13]; at 33.0 µM,26%
same,growth inhibition,[13]; at 100.0 µM,52%
same,growth inhibition,[14]; at 1.2 µM,2%
same,growth inhibition,[14]; at 3.7 µM,11%
same,growth inhibition,[14]; at 11.0 µM,28%
same,growth inhibition,[14]; at 33.0 µM,42%
same,growth inhibition,[14]; at 100.0 µM,62%
same,growth inhibition,[15]; [17],3%
same,growth inhibition,[15]; [18],21%
same,growth inhibition,[15]; at 50.0 µM,65.2%
same,growth inhibition,[16]; at 1.2 µM,2%
same,growth inhibition,[16]; at 3.7 µM,15%
same,growth inhibition,[16]; at 11.0 µM,29%
same,growth inhibition,[16]; at 33.0 µM,25%
same,growth inhibition,[16]; at 100.0 µM,55%
